Spn PMK inh: blocks S. pneumoniae phosphomevalonate kinase | purified PMK, PK/LDH-coupled NADH absorbance 340 nm | inhibition, % at 10 µM | hit rate 0.49% among 65,000;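 active = top-ranked compounds by inhibition in the single 10 µM screen, taking a fixed number of the strongest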
NADH coupling: inhibition of NAD/NADH coupling enzymes, library profiling. AID 774. hit rate 0.02% among 65,000. IC50, µM (highest dose often 10 µM). coupled PK/LDH NADH assays, four targets;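 active = single-dose screening hits from any of four coupled enzyme assays that gave an IC50 when retested across doses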;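 also: the DPM-DC format reads NADH fluorescence rather than 340 nm absorbance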
Spn MK inh: blocks S. pneumoniae mevalonate kinase; inhibition, % at 10 µM; hit rate 0.48% among 65,000; AID 555; purified MK, PK/LDH-coupled NADH absorbance 340 nm;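 active = ranked among the strongest by inhibition in the single 10 µM screen, a fixed top-ranked set picked for dose follow-up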
Abs 340nm: compounds absorbing at 340 nm | 65,000 tested, under 10 active | fold change at 10 µM | compound absorbance at 340 nm, fold over control | AID 708;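 active = at 10 µM dose, initial 340 nm absorbance at least 2 fold that of control wells; inactive = change under 2 fold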;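 also: initial absorbance extrapolated from kinetic A340 decline of NADH oxidation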
Autofluor 339: intrinsic fluorescence of library compounds, ex339/em460 – biochemical, MLSMR library, data from DPM-DC assay, artefact control, profiling panel; compound autofluorescence, ex339/em460 nm, NADH buffer; hits give high values; 1 = no-compound wells, NADH background; fluorescence fold increase at 10 µM; hit rate 5.5% among 65,000;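 active = at 10 µM, mean starting fluorescence two-fold or more over control wells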;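 also: signal is the first read of a kinetic run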
Spn DPM-DC inh: blocks S. pneumoniae diphosphomevalonate decarboxylase; purified DPM-DC, PK/LDH coupled NADH fluorescence; calls only at 10 µM; hit rate 0.49% among 65,000; AID 556;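 active = the 320 compounds with the highest percent inhibition in the single-dose primary screen, excluding strongly autofluorescent ones, cut at about 32% in these data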;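 also: kinetic rate of NADH fluorescence loss reporting ADP formed by the decarboxylase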
Each line names hits and unclear results; the compound was inactive in the other large screens. Hits are enriched below; roughly 6.3% of the tested compounds scored in any of these assays.

Clc1ccc(Cn2ncc3c(NCCN4CCOCC4)ncnc32)cc1	none
CCOc1ccc2[nH]c(=O)c(C(c3nnnn3Cc3ccco3)N3CCCC(C)C3)cc2c1 (configuration not stated)	Autofluor 339 2.2
CC(=O)Nc1nnc(-c2ccc3c(c2)CCCC3)o1	none
CCN1c2ccccc2-c2nc3ccccc3n2C1c1cccnc1 (configuration not stated)	Autofluor 339 3.8 (not shown: Spn DPM-DC inh)
CCN1CCc2c(sc3c2c(NCc2ccco2)nc2nnnn23)C1	Autofluor 339 2.38
C=CCOc1c(Cl)cc(C2NC(=O)NC(C)=C2C(=O)OC)cc1Cl (configuration not stated)	none
N#Cc1cnn(-c2ccccc2)c1N	none
Nn1c(CSc2nc3ccccc3o2)nnc1CSc1nc2ccccc2o1	none
CCCC(=O)N1CCN(S(=O)(=O)c2cc(Cl)ccc2OC)CC1	Autofluor 339 5.14 (not shown: Spn DPM-DC inh)
O=C(COc1ccc2c3c(c(=O)oc2c1)CCC3)c1ccc2c(c1)OCO2	none
Clc1ccc(OCCn2ccnc2)c(Cl)c1	none
COCCN(CCOC)Cc1c(O)ccc2c3c(c(=O)oc12)CCC3	Autofluor 339 2.05 (not shown: Spn DPM-DC inh)
O=C(Cn1cnnn1)OCC(=O)c1ccc(Cl)s1	Autofluor 339 2.3
O=C(c1cnn2c(C(F)(F)F)cc(-c3ccc4c(c3)OCO4)nc12)N1CCCCC1	none
COc1ccc(C(=O)COC(=O)CN2C(=O)NC(C)(C)C2=O)cc1OC	none
Nc1nnnn1/N=C/c1ccccn1	none
CCOC(=O)c1sc(C)c(C(=O)NCCCN2CCOCC2)c1N	Autofluor 339 2.26
CNc1oc(-c2ccc(Cl)cc2)nc1C#N	Autofluor 339 2.4 (not shown: Spn DPM-DC inh)
O=S(=O)(c1ccccc1)c1nc(-c2ccco2)oc1N1CCOCC1	none
CCCc1nnc2n1N=C(c1ccc(-c3cc(Cl)ccc3Cl)o1)CS2	none
O=c1c2[nH]c3ccccc3c2ncn1CCN1CCCCC1	Autofluor 339 2.1
O=C(c1cc2nc(-c3ccco3)cc(C(F)(F)F)n2n1)N1CCCCCC1	Autofluor 339 2.2 (not shown: Spn DPM-DC inh)
O=C1NC(c2ccccc2)C(C(=O)c2cccs2)=C1O (configuration not stated)	none
Cc1cccc(OCC(=O)Nc2ccc(N3CCCC3)cc2)c1C	none
CCN(CC)S(=O)(=O)c1cc(Br)ccc1OC	none
O=C(O)COc1ccc2nsnc2c1Cl	Autofluor 339 3.7 (not shown: Spn DPM-DC inh)
COc1cc2c(cc1OC)-c1cc(NCc3ccccn3)nc(=O)n1CC2	Spn MK inh 52, Autofluor 339 3.4 (not shown: Spn DPM-DC inh)
COc1cc(-c2cc(C(F)(F)F)n3ncc(C(=O)O)c3n2)cc(OC)c1OC	none
CN(C(=O)c1cnccn1)c1nnc(-c2cccnc2)s1	Spn PMK inh 30
COCCNC(=O)CCSCc1ccccc1F	none
CCC(=O)N1CCN(CCN=Cc2c(O)n(C3CCCCC3)c(=O)n(C3CCCCC3)c2=O)CC1	none
CCN(CC)CCN(Cc1cc2cc3c(cc2[nH]c1=O)OCCO3)C(=O)NC1CCCCC1	Autofluor 339 3.8 (not shown: Spn DPM-DC inh)
CCc1cc2c(=O)c(-c3nc4ccccc4[nH]3)coc2cc1OC(=O)N1CCOCC1	Spn DPM-DC inh active
CS(=O)(=O)N1CCN(C(=O)c2cc(-c3cccs3)nc3ccccc23)CC1	Autofluor 339 3.9 (not shown: Spn DPM-DC inh)
COC(=O)c1ccc(COc2ccc3c4c(c(=O)oc3c2)CCC4)o1	Autofluor 339 2.47, Spn DPM-DC inh active
COc1ccc(-c2nc(C#N)c(N3CCN(c4cccc(Cl)c4)CC3)o2)cc1OC	Autofluor 339 2.1
CCN(CC)CCN1C(=O)c2ccccc2NC1c1cc(OC)c(OC)c(OC)c1 (configuration not stated)	Autofluor 339 2.3 (not shown: Spn DPM-DC inh)
Nc1nc2n(n1)C(c1cccs1)CC(c1ccc(F)cc1)N2 (configuration not stated)	none
CC(C)c1nc2oc3c(NCc4ccccn4)ncnc3c2c2c1COC(C)(C)C2	Autofluor 339 3, Spn DPM-DC inh active
CC(C)=CCC(C)(C)C1OCCN1C(=O)Nc1ccccc1 (configuration not stated)	none
OC1(CN2CCOCC2)C2CN3CCN(C2)CC1(c1ccccc1)C3 (configuration not stated)	Spn PMK inh 28
Cc1ccccc1NC(=O)CSc1nnc(Cc2cccn2C)n1-c1ccc(F)cc1	none
COC(=O)c1ccc(N2C(=O)CC(Sc3n[nH]c(C)n3)C2=O)cc1 (configuration not stated)	none
OCCCc1nc2n(n1)C(c1ccccc1)C=C(c1ccccc1)N2 (configuration not stated)	none
COc1ccc(CCn2c(=N)c(C(=O)NCc3ccco3)cc3c(=O)n4ccccc4nc32)cc1OC	none
Cn1c(N)c(S(=O)(=O)c2ccc(Br)cc2)c2nc3ccccc3nc21	Autofluor 339 3.8 (not shown: Spn DPM-DC inh)
COC(=O)c1ccccc1NC(=O)c1ccc2c(c1)C(=O)N(Cc1ccco1)C2=O	Autofluor 339 3.06, Spn DPM-DC inh active
COc1c(F)c(F)c(C(=O)Nc2ccc3oc(-c4ccncc4)nc3c2)c(F)c1F	none
COc1ccc(C2CC(c3cccs3)n3nc(N)nc3N2)cc1 (configuration not stated)	Autofluor 339 2.05
CCC1(C)Cc2c(sc3[nH]c(=O)[nH]c(=O)c23)CS1 (configuration not stated)	Autofluor 339 2.28 (not shown: Spn DPM-DC inh)
CCOc1ccc(N2C(=O)CC(N3CCN(c4ccc(C(=O)c5ccncc5)cc4)CC3)C2=O)cc1 (configuration not stated)	none
COC(=O)c1c(NC(=O)c2ccc(Br)s2)sc2c1CCC2	none
CCOc1nc(C)ccc1-c1noc(-c2ccncc2)n1	none
COc1ccc(-c2cc(C(=O)N3CCN(c4ccccn4)CC3)c3ccccc3n2)cc1	Autofluor 339 2.66
CCCCS(=O)(=O)c1sc2nc(C)cc(C)c2c1N	Autofluor 339 2
COCCNC(=O)c1cnn2c(C(F)(F)F)cc(-c3ccc4c(c3)OCO4)nc12	Autofluor 339 2.52, Spn DPM-DC inh active
O=C(NCc1ccccc1)N(Cc1cc2cc3c(cc2[nH]c1=O)OCCO3)CC1CCCO1 (configuration not stated)	Autofluor 339 3.66 (not shown: Spn DPM-DC inh)
COc1cc(OC)cc(-n2c3nc4ccccc4nc3c3c(=O)n(CC4CCCO4)cnc32)c1 (configuration not stated)	none
CCOC(=O)c1cnc2c(-c3ccccc3)cnn2c1N	Autofluor 339 2.1
CCOC(=O)C1CCN(S(=O)(=O)c2cccc(-c3cn4cccnc4n3)c2)CC1	Autofluor 339 2.1 (not shown: Spn DPM-DC inh)
c1cc(-c2nc3ccccc3o2)nc(-c2nc3ccccc3o2)c1	none
CCOC(=O)N1CCN(c2nc(-c3cccc(OC)c3)cc(C(F)(F)F)n2)CC1	none
CC(C)OCCCn1c(=S)[nH]c2ccc(N3CCOCC3)cc2c1=O	Autofluor 339 3.7
CN1CCN(CCCNC(=O)Cn2ncc3c4ccccc4n(C)c3c2=O)CC1	none

High-throughput results (PubChem BioAssay)
